In PubChem BioAssay (Tox21) one finds Potency data, which are given here for 13 molecules.

A short description of test [1]: qHTS assay to identify small molecule antagonists of the glucocorticoid receptor (GR) signaling pathway - cell viability counter screen (AID 720693). Further: nearly all actives have a fitted effect of over 55% in size. For orientation: Quantitative high-throughput screening tests each substance at several concentrations.
Test [2] in a line: qHTS assay for identifying genotoxic compounds that show differential cytotoxicity against isogenic chicken DT40 cell lines with known DNA damage response pathways - wild type cell line (AID 743012). Further: nearly all actives have a fitted effect of over 60% in size. Further: potency means the concentration at half of the fitted maximal effect. In outline: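 Wild-type DT40 cells (300/well) exposed to compounds for 40 hours at 37 C/5% CO2. Viability read by CellTiter-Glo luminescence after 30 min at room temperature.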
Test [3] can be described thus: qHTS assay for identifying genotoxic compounds that show differential cytotoxicity against isogenic chicken DT40 cell lines with known DNA damage response pathways - Rev3 mutant cell line (AID 743014). Further: nearly all actives have a fitted effect of over 55% in size. Further: potency means the concentration at half of the fitted maximal effect.
Test [4] can be described thus: qHTS assay for identifying genotoxic compounds that show differential cytotoxicity against isogenic chicken DT40 cell lines with known DNA damage response pathways - Rad54/Ku70 mutant cell line (AID 743015). Further: nearly all actives have a fitted effect of over 60% in size. Further: potency means the concentration at half of the fitted maximal effect.
The nature of test [5]: qHTS assay to identify small molecule antagonists of the androgen receptor (AR) signaling pathway - cell viability counter screen (AID 743033; further: nearly all actives have a fitted effect of over 45% in size).
Test [6] is described as follows: qHTS assay to identify small molecule antagonists of the thyroid receptor (TR) signaling pathway (AID 743065). Further: nearly all actives have a fitted effect of over 55% in size. Further: potency means the concentration at half of the fitted maximal effect. In outline: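 GH3.TRE-Luc rat pituitary cells (two TREs driving luciferase) were dosed with compound, then stimulated with 1 nM T3 (final) for 23.5 h at 37 C. ONE-Glo luminescence was the read-out, with CellTiter-Fluor fluorescence as the cytotoxicity counter-screen.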

Test [7] deals with thyroid hormone receptor (rat, GH3 cells). In words: qHTS assay to identify small molecule agonists of the thyroid receptor (TR) signaling pathway (AID 743066; calls by dose curve).
Test [8] in a line: qHTS assay to identify small molecule antagonists of the estrogen receptor alpha (ER-alpha) signaling pathway - cell viability counter screen (AID 743074; calls by dose curve;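 further: HEK293 cells carrying ER-alpha-UAS-bla reporter stimulated with 17beta-estradiol; nearly all actives have a fitted effect of over 45% in size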).
Test [9] is described as follows: qHTS assay to identify small molecule antagonists of the estrogen receptor alpha (ER-alpha) signaling pathway using the BG1 cell line - cell viability counter screen (AID 743081).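 Further: compound given together with 17beta-estradiol as the ER stimulus; nearly all actives have a fitted effect of over 45% in size.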 Further: potency means the concentration at half of the fitted maximal effect.
For test [10], the target named is Aromatase (Homo sapiens) (UniProt P11511). In words: qHTS assay to identify aromatase inhibitors (AID 743083). Further: series mostly up to about 70 µM; nearly all actives have a fitted effect of over 55% in size.
Chain of Aromatase (Homo sapiens) (P11511 whole entry, looked up): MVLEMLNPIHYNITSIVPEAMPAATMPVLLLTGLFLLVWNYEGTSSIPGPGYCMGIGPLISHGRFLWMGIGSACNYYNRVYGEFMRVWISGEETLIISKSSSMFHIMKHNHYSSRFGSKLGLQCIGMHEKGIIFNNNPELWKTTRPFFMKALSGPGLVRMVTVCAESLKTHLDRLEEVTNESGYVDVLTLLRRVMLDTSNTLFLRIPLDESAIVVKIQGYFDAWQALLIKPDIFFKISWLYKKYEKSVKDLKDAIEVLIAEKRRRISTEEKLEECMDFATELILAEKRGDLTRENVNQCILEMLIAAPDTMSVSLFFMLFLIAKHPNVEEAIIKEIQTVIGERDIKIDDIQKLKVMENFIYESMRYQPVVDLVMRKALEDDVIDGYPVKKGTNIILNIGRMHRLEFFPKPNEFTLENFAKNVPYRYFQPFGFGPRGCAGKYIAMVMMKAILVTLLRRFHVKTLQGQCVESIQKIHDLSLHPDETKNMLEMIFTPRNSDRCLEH
The target of test [11] is Estrogen receptor (Homo sapiens) (UniProt P03372). Put plainly: qHTS assay to identify small molecule agonists of the estrogen receptor alpha (ER-alpha) signaling pathway (AID 743075; calls by dose curve;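 further: HEK293 GripTite cells with ER-alpha and UAS-driven beta-lactamase reporter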).
Chain of Estrogen receptor (Homo sapiens) (P03372 whole entry, looked up): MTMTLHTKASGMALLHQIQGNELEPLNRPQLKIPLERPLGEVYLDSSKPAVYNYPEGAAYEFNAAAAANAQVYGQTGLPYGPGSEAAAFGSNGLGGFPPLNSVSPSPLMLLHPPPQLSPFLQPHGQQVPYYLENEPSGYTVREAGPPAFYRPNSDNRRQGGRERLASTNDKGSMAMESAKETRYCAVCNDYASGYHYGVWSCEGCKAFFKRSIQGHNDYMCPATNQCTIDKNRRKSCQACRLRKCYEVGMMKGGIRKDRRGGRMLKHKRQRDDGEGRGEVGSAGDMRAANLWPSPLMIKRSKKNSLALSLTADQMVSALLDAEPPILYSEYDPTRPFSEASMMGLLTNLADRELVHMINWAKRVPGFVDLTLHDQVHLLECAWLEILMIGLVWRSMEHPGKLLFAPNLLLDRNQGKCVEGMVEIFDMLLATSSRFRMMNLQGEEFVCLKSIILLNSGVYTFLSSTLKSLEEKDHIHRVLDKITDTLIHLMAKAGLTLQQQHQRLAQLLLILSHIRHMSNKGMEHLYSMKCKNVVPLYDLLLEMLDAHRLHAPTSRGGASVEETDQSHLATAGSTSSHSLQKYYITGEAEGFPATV
Test [12] has the same target. In words: qHTS assay to identify small molecule agonists of the estrogen receptor alpha (ER-alpha) signaling pathway using the BG1 cell line (AID 743079). Further: nearly all actives have a fitted effect of over 20% in size. Further: potency means the concentration at half of the fitted maximal effect.
The nature of test [13]: qHTS assay to identify small molecule antagonists of the estrogen receptor alpha (ER-alpha) signaling pathway using the BG1 cell line (AID 743080; calls by dose curve;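 further: BG1 cells stimulated with 17beta-estradiol alongside compound; series mostly up to about 70 µM; nearly all actives have a fitted effect of over 25% in size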). In outline:
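BG1-Luc-4E2 cells (endogenous full-length ER-alpha, stable 4×ERE-luciferase) were starved 5 days in phenol-red-free medium with 10% charcoal-stripped FBS, plated 24 h, then given compound plus 17beta-estradiol for 21.5 h at 37 C; ONE-Glo luminescence read after 30 min.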

Test [14] can be described thus: qHTS assay to identify small molecule antagonists of the thyroid receptor (TR) signaling pathway - cell viability counter screen (AID 743064). Further: nearly all actives have a fitted effect of over 50% in size. Further: potency means the concentration at half of the fitted maximal effect. In outline:
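In rat pituitary GH3.TRE-Luc reporter cells co-exposed to compound and 1 nM T3 for 23.5 h, cytotoxicity was assessed with CellTiter-Fluor in the same wells, read by fluorescence.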

Test [15] deals with Androgen receptor (Homo sapiens) (UniProt P10275). In words: qHTS assay to identify small molecule agonists of the androgen receptor (AR) signaling pathway using the MDA cell line (AID 743040; further: nearly all actives have a fitted effect of over 20% in size). An outline of the steps:
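Human breast carcinoma MDA-kb2 reporter cells (MMTV-luc, AR/GR elements) were treated for 16 h at 37C in 0% CO2 following a 5 h settling period. Signal was quantified by ONE-Glo luminescence.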

Test [16] has as its target Estrogen receptor (Homo sapiens) (UniProt P03372). Put plainly: qHTS assay to identify small molecule antagonists of the estrogen receptor alpha (ER-alpha) signaling pathway (AID 743069; active means well fitted curve in the direction sought with a large enough effect in the signal ratio in the repeat runs, not every such curve was filed as active; inconclusive means weak or mixed curves, or effect the other way; inactive means no such curve, though single readings can be large or run the other way; the % refers to the signal ratio; further: potency means the concentration at half of the fitted maximal effect). An outline of the steps:
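Reporter cells (ER-alpha-bla, HEK293 background) are conditioned overnight in stripped-serum medium (2% charcoal-stripped FBS). Compound and 17beta-estradiol exposure runs 18 hr at 37C, 5% CO2.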

Test [17] addresses Androgen receptor (Homo sapiens) (UniProt P10275). Put plainly: qHTS assay to identify small molecule antagonists of the androgen receptor (AR) signaling pathway (AID 743035; active means well fitted inhibition curve with a large enough effect in the signal ratio in the repeat runs, not every such curve was filed as active; inconclusive means weak or mixed curves, or effect the other way; inactive means no such curve, though single readings can be large or run the other way; the % refers to the signal ratio). An outline of the steps:
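HEK293 cells stably carrying UAS-beta-lactamase reporter, 2,000/well, given compounds plus R1881 agonist and incubated 16 h at 37C. LiveBLAzer B/G FRET substrate then added for 2 h at room temperature before fluorescence reading.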

Test [18] shares this target. Put plainly: qHTS assay to identify small molecule agonists of the androgen receptor (AR) signaling pathway (AID 743036; active means well fitted activation curve with a large enough effect in the signal ratio in the repeat runs, with a control signal flat, not every such curve was filed as active; inconclusive means weak or mixed curves, or effect the other way; inactive means no such curve, though single readings can be large or run the other way; the % refers to the signal ratio). An outline of the steps: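 Cell-based FRET reporter assay: HEK293 line with a UAS-beta-lactamase construct, compounds added in DMSO, 16 h exposure at 37C, then 2 h substrate step at room temperature and fluorescence intensity read.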
For test [19] the target is unchanged. Put plainly: qHTS assay to identify small molecule antagonists of the androgen receptor (AR) signaling pathway using the MDA cell line (AID 743042; further: nearly all actives have a fitted effect of over 55% in size). An outline of the steps:
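MDA-kb2 breast carcinoma cells carrying MMTV-luciferase (AR/GR responsive) were co-treated with compounds and the agonist R1881 for 16 h at 37C. Inhibition read as ONE-Glo luminescence; CellTiter-Fluor fluorescence measured in parallel for cytotoxicity.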

The nature of test [20]: qHTS assay to identify small molecule antagonists of the androgen receptor (AR) signaling pathway using the MDA cell line - cell viability counter screen (AID 743041; further: nearly all actives have a fitted effect of over 45% in size). An outline of the steps:
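Same-well cytotoxicity was assessed by CellTiter-Fluor in MDA-kb2 AR-luc cells after 16 h of compound treatment under R1881 agonism.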

The structures appear in SMILES notation. Active and inactive are the calls of the source. Unless noted, the call rests on the fitted dose curve; in most records, active means well fitted curve in the direction sought with a large enough effect in the repeat runs; inconclusive means weak or mixed curves; inactive means no such curve, though single readings can be large; an effect the other way counts as inactive or inconclusive.

Chain of Androgen receptor (Homo sapiens) (P10275 whole entry, looked up): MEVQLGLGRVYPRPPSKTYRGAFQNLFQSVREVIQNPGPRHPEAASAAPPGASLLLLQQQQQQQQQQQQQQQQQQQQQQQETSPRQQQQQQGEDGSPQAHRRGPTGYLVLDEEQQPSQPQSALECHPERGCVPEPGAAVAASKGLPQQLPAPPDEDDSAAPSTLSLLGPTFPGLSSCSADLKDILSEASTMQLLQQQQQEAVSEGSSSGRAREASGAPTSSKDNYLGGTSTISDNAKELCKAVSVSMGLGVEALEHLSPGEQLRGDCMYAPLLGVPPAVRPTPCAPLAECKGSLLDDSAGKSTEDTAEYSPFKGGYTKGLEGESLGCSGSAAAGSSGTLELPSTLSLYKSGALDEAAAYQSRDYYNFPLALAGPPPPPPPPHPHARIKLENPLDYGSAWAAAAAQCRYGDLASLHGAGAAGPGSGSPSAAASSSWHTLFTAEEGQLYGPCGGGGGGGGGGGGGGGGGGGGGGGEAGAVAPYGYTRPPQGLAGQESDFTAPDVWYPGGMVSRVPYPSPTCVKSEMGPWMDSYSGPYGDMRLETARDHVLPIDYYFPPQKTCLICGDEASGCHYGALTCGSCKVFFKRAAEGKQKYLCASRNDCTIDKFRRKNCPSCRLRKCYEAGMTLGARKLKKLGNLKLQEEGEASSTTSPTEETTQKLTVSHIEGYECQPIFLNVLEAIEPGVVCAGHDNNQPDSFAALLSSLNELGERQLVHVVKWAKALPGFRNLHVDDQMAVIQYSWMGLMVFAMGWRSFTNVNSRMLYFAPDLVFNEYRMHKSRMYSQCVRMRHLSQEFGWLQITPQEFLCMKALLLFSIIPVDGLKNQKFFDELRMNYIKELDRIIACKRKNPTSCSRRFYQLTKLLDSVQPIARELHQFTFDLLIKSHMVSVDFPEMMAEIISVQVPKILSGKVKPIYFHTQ

On to `C=CCOC(=O)CCC1CCCCC1`, for which the Potency entry in test [1], in test [2], in test [3], in test [4], in [5] and in test [6] was “inactive” throughout. Moreover, the Potency entry in test [7], in test [8], in [9] and in test [10] was “inactive” each time.
Turning to `CCCCCCCCCOS(=O)(=O)O`, the Potency result in test [1], in [2], in [3], in [4], in test [5] and in test [6] was “inactive” each time. Further, the Potency entry in test [7], in test [8], in test [11], in test [13], in test [9] and in [10] was “inactive” in each case. Moreover, the Potency in test [12] was 34.4 µM (active).
Consider `CN(C)C(=O)NC1(c2ccccc2)CCN(CC[C@@]2(c3ccc(F)c(F)c3)CN(C(=O)c3ccccc3)CCO2)CC1`, for which the Potency entry in [1], in test [5], in test [8] and in [10] was “inactive” each time. Besides, the Potency was 40.2 µM (active) in test [2]; 25.3 µM (active) in test [3]; 28.4 µM (active) in [4]; 31.9 µM (active) in test [14]; 56.7 µM (active) in [6].
Consider `CCO[Si](CCCCl)(OCC)OCC`, for which the Potency result in test [1], in test [2], in [3], in test [4], in test [5] and in test [14] was “inactive” throughout. For the same molecule, the Potency result in test [7], in [11], in test [12], in test [13], in test [9] and in test [10] was “inactive” in each case.
Consider `Cc1cccc(C)c1OCC(=O)N[C@@H](Cc1ccccc1)[C@@H](O)C[C@H](Cc1ccccc1)NC(=O)[C@H](C(C)C)N1CCCNC1=O`, for which the Potency entry in test [1], in [15], in test [11], in test [12] and in [13] was “inactive” throughout. Also, the Potency in test [2] was 16.8 µM (active); in test [3], 16.8 µM (active); in test [4] it was 11.9 µM (active); in test [16], 21.3 µM [inconclusive] (active).
Regarding `CC(COCCO)OCCO` (configuration not stated), the Potency entry in [1], in [2], in test [3], in test [4], in test [17] and in [18] was “inactive” in each case. Also, the Potency entry in [15], in [19], in [14], in [6], in test [7] and in test [8] was “inactive” throughout. For the same molecule, the Potency entry in test [9] and in test [10] was “inactive” throughout.
Turning to `COc1cc2nc(N(C)CCCNC(=O)C3CCCO3)nc(N)c2cc1OC` (configuration not stated), the Potency result in [1], in [2], in test [3], in [4], in [5] and in test [14] was “inactive” each time. For the same molecule, the Potency result in test [6], in [7], in [16], in test [8], in test [11] and in test [12] was “inactive” throughout. Besides, the Potency entry in test [13], in test [9] and in test [10] was “inactive” throughout.
Take `ClCCOCCOCCCl`: the Potency entry in [1], in [2], in test [3], in [4], in [5] and in [6] was “inactive” in each case. Besides, the Potency result in [7], in [8], in [11], in test [12], in test [13] and in test [9] was “inactive” throughout. Also, the Potency entry in test [10] was “inactive”.
Take `Nc1ccc(S(=O)(=O)Nc2ccccc2)cc1`: the Potency result in test [1], in test [2], in test [3], in test [4], in test [5] and in [14] was “inactive” in each case. Moreover, the Potency result in [6], in [7], in test [8], in test [9] and in test [10] was “inactive” in each case.
For `CCN(CC)CCOC(=O)C(c1ccccc1)C1CCCCC1` (configuration not stated), the Potency entry in test [1], in test [5], in [16], in test [8], in [11] and in test [12] was “inactive” throughout. In addition, the Potency entry in test [13], in test [9] and in test [10] was “inactive” throughout. In addition, the Potency in [2] is 21.1 µM (active); in test [3] it was 10.6 µM (active); in [4], 23.7 µM (active); in test [14], 26.6 µM (active).
On to `O=C(OCCCCCCOC(=O)c1ccccc1)c1ccccc1`, for which the Potency entry in test [1], in test [20], in test [14], in test [6], in test [7] and in test [16] was “inactive” each time. For the same molecule, the Potency entry in [8], in [11], in test [13], in test [9] and in test [10] was “inactive” in each case. Also, the Potency was 61.1 µM (active) in test [2], 61.1 µM (active) in test [3], 54.5 µM (active) in test [4] and 43.3 µM (active) in test [12].
`O=C(Nc1ccccc1)c1ccccc1O`: the Potency entry in [1], in test [15], in [14], in [7], in test [9] and in test [10] was “inactive” throughout. The Potency in test [2] was 48.6 µM (active); in test [3], 48.6 µM (active); in test [4], 30.6 µM (active); in test [6], 61.1 µM (active).
With `COc1cc(C(=O)OCCCN2CCCN(CCCOC(=O)c3cc(OC)c(OC)c(OC)c3)CC2)cc(OC)c1OC`, the Potency result in test [1], in [18], in [15], in test [20], in [19] and in test [11] was “inactive” in each case. Moreover, the Potency entry in test [10] was “inactive”. Also, the Potency is 8.41 µM (active) in [2]; 15 µM (active) in test [3]; 8.41 µM (active) in test [4]; 8.41 µM (active) in test [14]; 13.3 µM (active) in test [6]; 9.44 µM (active) in test [9].
